{
  "source": "the supplement of paper PMC8728848",
  "binders": {"B1": {"name": "Na-CTL-1 (Necator americanus) (protein)", "chain": "MQRSFLLLLVVLAGAWAVNTTIPLKLMGGFTPMKYQCVGRVSDIWADVLFLIESSDMITKSGFRQVIAFITATTKKMTIGQDEKQTRVGFITYGEEAKLIYDLDHWRSTEKLSDLVQKIPYVKSSGTNIAAAIALANKVFNSPTHRPNVPKVMVIVANGLKKGSQNPIPVATAFKDFGGIIITIEYTQYDNIQVPILKKIASEGYNIRSNDEDFSVRTLTNMLLQANCFCPDHYVPFRVNNPEFGCFVTAKIPSMWRDAAEMCRAVEEGKLVKVENEEKAAFIMKLVGPKKEAWIGLRYYGNKFQWTDGTKLNADDFNLWPEDIKELNGPHCVSMYQDQKDKKYYWRAGKCLEDMRYVCEVQPCSASNYCSEPVFMYRQKHRALLPAPPPPPN"}},
  "test_in_all_cases": "glycan array binding signal (z-score within array); higher = stronger binding",
  "conditions_in_all_cases": "glycan notation: IUPAC condensed, linker removed",
  "key": {"[1]": {"biological_target": "Fuc(a1-2)Gal(b1-3)GalNAc(b1-3)Gal(a1-4)Gal(b1-4)Glc", "method_in_brief": "(§1)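 The Consortium for Functional Glycomics database supplied 3228 glycan arrays, of which those lacking an available protein sequence were dropped. The binding signal, a within-array Z-score, was averaged across arrays of the same protein sequence and across linkers. Negative scores can be read as non-binding.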"}, "[2]": {"biological_target": "Fuc(a1-2)Gal(b1-4)GlcNAc(b1-2)Man", "method_in_brief": "as §1"}, "[3]": {"biological_target": "Fuc(a1-2)Gal(b1-4)GlcNAc(b1-3)[Fuc(a1-2)Gal(b1-4)GlcNAc(b1-6)]GalNAc", "method_in_brief": "as §1"}, "[4]": {"biological_target": "Fuc(a1-2)Gal(b1-4)[Fuc(a1-3)]GlcNAc(b1-3)Gal(b1-4)[Fuc(a1-3)]GlcNAc(b1-3)Gal(b1-4)[Fuc(a1-3)]GlcNAc", "method_in_brief": "as §1"}, "[5]": {"biological_target": "Fuc(a1-2)[Gal(a1-3)]Gal(b1-3)GalNAc", "method_in_brief": "as §1"}, "[6]": {"biological_target": "Fuc(a1-2)[Gal(a1-3)]Gal(b1-3)GlcNAc(b1-3)GalNAc", "method_in_brief": "as §1"}, "[7]": {"biological_target": "Fuc(a1-2)[Gal(a1-3)]Gal(b1-4)GlcNAc(b1-3)[Fuc(a1-2)[Gal(a1-3)]Gal(b1-4)GlcNAc(b1-6)]GalNAc", "method_in_brief": "as §1"}, "[8]": {"biological_target": "Fuc(a1-2)[Gal(a1-3)]Gal(b1-4)GlcNAc(b1-6)GalNAc", "method_in_brief": "as §1"}, "[9]": {"biological_target": "Fuc(a1-2)[GalNAc(a1-3)]Gal(b1-3)GalNAc(a1-3)[Fuc(a1-2)]Gal(b1-4)GlcNAc", "method_in_brief": "as §1"}, "[10]": {"biological_target": "Fuc(a1-2)[GalNAc(a1-3)]Gal(b1-4)[Fuc(a1-3)]GlcNAc(b1-3)GalNAc", "method_in_brief": "as §1"}, "Fuc(a1-4)GlcNAc": {"biological_target": "Fuc(a1-4)GlcNAc", "method_in_brief": "as §1"}, "[11]": {"biological_target": "Gal(a1-3)Gal(b1-3)GlcNAc(b1-6)GalNAc", "method_in_brief": "as §1"}, "[12]": {"biological_target": "Gal(a1-3)Gal(b1-4)GlcNAc(b1-2)Man(a1-3)[Gal(a1-3)Gal(b1-4)GlcNAc(b1-2)Man(a1-6)]Man(b1-4)GlcNAc(b1-4)GlcNAc", "method_in_brief": "as §1"}, "Gal(b1-2)Gal": {"biological_target": "Gal(b1-2)Gal", "method_in_brief": "as §1"}, "[13]": {"biological_target": "Gal(b1-3)GalNAc(b1-4)Gal(b1-4)Glc", "method_in_brief": "as §1"}, "Gal(b1-3)GlcNAc(b1-2)Man": {"biological_target": "Gal(b1-3)GlcNAc(b1-2)Man", "method_in_brief": "as §1"}, "[14]": {"biological_target": "Gal(b1-3)GlcNAc(b1-3)Gal(b1-4)GlcNAc(b1-3)Gal(b1-4)GlcNAc(b1-2)[Gal(b1-3)GlcNAc(b1-3)Gal(b1-4)GlcNAc(b1-3)Gal(b1-4)GlcNAc(b1-6)]Man(a1-6)[Gal(b1-3)GlcNAc(b1-3)Gal(b1-4)GlcNAc(b1-3)Gal(b1-4)GlcNAc(b1-2)Man(a1-3)]Man(b1-4)GlcNAc(b1-4)[Fuc(a1-6)]GlcNAc", "method_in_brief": "as §1"}, "[15]": {"biological_target": "Gal(b1-3)GlcNAc(b1-3)Gal(b1-4)GlcNAc(b1-6)[Gal(b1-3)GlcNAc(b1-3)]Gal(b1-4)Glc", "method_in_brief": "as §1"}, "[16]": {"biological_target": "Gal(b1-3)[Fuc(a1-4)]GlcNAc", "method_in_brief": "as §1"}, "[17]": {"biological_target": "Gal(b1-4)GlcNAc(b1-2)Man(a1-3)[Gal(b1-4)GlcNAc(b1-2)Man(a1-6)][Gal(b1-4)GlcNAc(b1-4)]Man(b1-4)GlcNAc(b1-4)[Fuc(a1-6)]GlcNAc", "method_in_brief": "as §1"}, "[18]": {"biological_target": "Gal(b1-4)GlcNAc(b1-2)Man(a1-3)[GlcNAc(b1-4)][Gal(b1-4)GlcNAc(b1-2)Man(a1-6)]Man(b1-4)GlcNAc(b1-4)GlcNAc", "method_in_brief": "as §1"}, "[19]": {"biological_target": "Gal(b1-4)GlcNAc(b1-2)Man(a1-6)[GlcNAc(b1-2)Man(a1-3)]Man(b1-4)GlcNAc(b1-4)GlcNAc", "method_in_brief": "as §1"}, "[20]": {"biological_target": "Gal(b1-4)GlcNAc(b1-2)Man(a1-6)[Man(a1-3)]Man(b1-4)GlcNAc(b1-4)GlcNAc", "method_in_brief": "as §1"}, "[21]": {"biological_target": "Gal(b1-4)GlcNAc(b1-2)[Gal(b1-4)GlcNAc(b1-6)]Man(a1-6)[Gal(b1-4)GlcNAc(b1-2)Man(a1-3)]Man(b1-4)GlcNAc(b1-4)[Fuc(a1-6)]GlcNAc", "method_in_brief": "as §1"}, "[22]": {"biological_target": "Gal(b1-4)GlcNAc(b1-3)Gal(b1-4)GlcNAc(b1-2)[Gal(b1-4)GlcNAc(b1-3)Gal(b1-4)GlcNAc(b1-6)]Man(a1-6)[Gal(b1-4)GlcNAc(b1-3)Gal(b1-4)GlcNAc(b1-2)Man(a1-3)]Man(b1-4)GlcNAc(b1-4)GlcNAc", "method_in_brief": "as §1"}, "[23]": {"biological_target": "Gal(b1-4)GlcNAc(b1-3)Gal(b1-4)GlcNAc(b1-3)Gal(b1-4)GlcNAc(b1-3)Gal(b1-4)GlcNAc(b1-2)Man(a1-3)[Gal(b1-4)GlcNAc(b1-3)Gal(b1-4)GlcNAc(b1-3)Gal(b1-4)GlcNAc(b1-3)Gal(b1-4)GlcNAc(b1-2)Man(a1-6)]Man(b1-4)GlcNAc(b1-4)[Fuc(a1-6)]GlcNAc", "method_in_brief": "as §1"}, "[24]": {"biological_target": "Gal(b1-4)GlcNAc(b1-3)Gal(b1-4)GlcNAc(b1-3)Gal(b1-4)GlcNAc(b1-3)Gal(b1-4)GlcNAc(b1-3)Gal(b1-4)GlcNAc(b1-2)Man(a1-3)[Gal(b1-4)GlcNAc(b1-3)Gal(b1-4)GlcNAc(b1-3)Gal(b1-4)GlcNAc(b1-3)Gal(b1-4)GlcNAc(b1-3)Gal(b1-4)GlcNAc(b1-2)Man(a1-6)]Man(b1-4)GlcNAc(b1-4)GlcNAc", "method_in_brief": "as §1"}, "[25]": {"biological_target": "Gal(b1-4)GlcNAc(b1-3)Gal(b1-4)GlcNAc(b1-3)[Gal(b1-4)GlcNAc(b1-3)Gal(b1-4)GlcNAc(b1-6)]GalNAc", "method_in_brief": "as §1"}, "[26]": {"biological_target": "Gal(b1-4)GlcNAc(b1-3)[Gal(b1-4)GlcNAc(b1-6)]Gal(b1-4)GlcNAc", "method_in_brief": "as §1"}, "GalNAc(a1-3)Gal": {"biological_target": "GalNAc(a1-3)Gal", "method_in_brief": "as §1"}},
  "note": "The entries come from a sample that favours the strongest signals as a whole.",
  "data": [
    {"binder": "B1", "values": [
      {"measurement": "glycan array binding signal (z-score)", "setting": "[1]", "result": -0.262},
      {"measurement": "glycan array binding signal (z-score)", "setting": "[2]", "result": 0.123},
      {"measurement": "glycan array binding signal (z-score)", "setting": "[3]", "result": -0.753},
      {"measurement": "glycan array binding signal (z-score)", "setting": "[4]", "result": -0.334},
      {"measurement": "glycan array binding signal (z-score)", "setting": "[5]", "result": -0.176},
      {"measurement": "glycan array binding signal (z-score)", "setting": "[6]", "result": -0.06},
      {"measurement": "glycan array binding signal (z-score)", "setting": "[7]", "result": 2.8},
      {"measurement": "glycan array binding signal (z-score)", "setting": "[8]", "result": -0.539},
      {"measurement": "glycan array binding signal (z-score)", "setting": "[9]", "result": -0.489},
      {"measurement": "glycan array binding signal (z-score)", "setting": "[10]", "result": 14.8},
      {"measurement": "glycan array binding signal (z-score)", "setting": "Fuc(a1-4)GlcNAc", "result": 13.6},
      {"measurement": "glycan array binding signal (z-score)", "setting": "[11]", "result": -0.267},
      {"measurement": "glycan array binding signal (z-score)", "setting": "[12]", "result": 0.692},
      {"measurement": "glycan array binding signal (z-score)", "setting": "Gal(b1-2)Gal", "result": -0.582},
      {"measurement": "glycan array binding signal (z-score)", "setting": "[13]", "result": -0.243},
      {"measurement": "glycan array binding signal (z-score)", "setting": "Gal(b1-3)GlcNAc(b1-2)Man", "result": -0.258},
      {"measurement": "glycan array binding signal (z-score)", "setting": "[14]", "result": 1.66},
      {"measurement": "glycan array binding signal (z-score)", "setting": "[15]", "result": -0.326},
      {"measurement": "glycan array binding signal (z-score)", "setting": "[16]", "result": -0.259},
      {"measurement": "glycan array binding signal (z-score)", "setting": "[17]", "result": -0.149},
      {"measurement": "glycan array binding signal (z-score)", "setting": "[18]", "result": 0.121},
      {"measurement": "glycan array binding signal (z-score)", "setting": "[19]", "result": -0.602},
      {"measurement": "glycan array binding signal (z-score)", "setting": "[20]", "result": 3.16},
      {"measurement": "glycan array binding signal (z-score)", "setting": "[21]", "result": 0.921},
      {"measurement": "glycan array binding signal (z-score)", "setting": "[22]", "result": 2.03},
      {"measurement": "glycan array binding signal (z-score)", "setting": "[23]", "result": 2.87},
      {"measurement": "glycan array binding signal (z-score)", "setting": "[24]", "result": 0.78},
      {"measurement": "glycan array binding signal (z-score)", "setting": "[25]", "result": -0.05},
      {"measurement": "glycan array binding signal (z-score)", "setting": "[26]", "result": -0.557},
      {"measurement": "glycan array binding signal (z-score)", "setting": "GalNAc(a1-3)Gal", "result": -0.696}
    ]}
  ]
}
